For 40 compounds, max response results are on record in PubChem BioAssay (NCATS).

Inconclusive results are not listed.

One assay is described as follows: qHTS Assay for Lipid Storage Modulators (AID 1519). As to conditions: Drosophila S3 cells, BODIPY lipid droplet/cell ratio, laser cytometry; measured here: cell count channel max response; cells loaded with oleic acid. The gist of the method: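 Cells seeded at 5,000 per well were treated with compounds over a concentration series and loaded with oleic acid (400 uM, as added). Lipid droplet fluorescence (488 nm excitation, 500-530 nm channel) was read by laser-scanning cytometry and normalized to 20 uM Triacsin C.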
Regarding `CN(C)c1ncnc2ccc(-c3cccnc3)cc12`, the max response turned out to be 4.52%.

On to `CCNc1ncc2nc(-c3cn(C)c4ccccc34)c(=O)n(Cc3cccc(OC)c3)c2n1`, for which the max response was 15.6%. On the same count and under the same terms, in the case of `COc1ccc(Oc2ncc3nc(C)c(=O)n(-c4ccccc4)c3n2)cc1` it was 10.7%.

Regarding `CN(C)Cc1ccccc1-c1nc(NCc2cccs2)c2ccccc2n1`, the max response amounted to 16.9%. Consider `CN(Cc1ccco1)c1ncncc1-c1cccc(C#N)c1`, for which the max response worked out at 14.4%. For the compound `O=c1c(-c2ccc(F)cc2)nc2cnc(N3CCOCC3)nc2n1Cc1cccs1`, the max response was determined as 9.38%.

Regarding `CCNc1ncc2nc(-c3ccc(Cl)cc3)c(=O)n(C[C@H]3CCCO3)c2n1`, the max response is -16%. Turning to `COc1ccc(-n2c(=O)c(-c3cccs3)nc3cnc(N(C)C)nc32)cc1`, the max response worked out at 19%. For the compound `Cn1cc(-c2nc3cnc(Oc4ccccc4)nc3n(C3CC3)c2=O)c2ccccc21`, the max response stood at 1.6%. Consider `O=c1c(-c2cccs2)nc2cnc(N3CCOCC3)nc2n1Cc1ccc(F)cc1`, for which the max response was found to be 18.9%. Turning to `O=c1c(-c2ccc(F)cc2)nc2cnc(Nc3ccccc3)nc2n1C[C@H]1CCCO1`, the max response was -27.1%. With `O=c1c(-c2cc(F)cc(F)c2)nc2cncnc2n1Cc1ccccc1`, the max response was -10.3%. For the compound `c1ccc(Nc2cc(-c3ccoc3)ncn2)cc1`, the max response stood at 15%.

On to `COc1ccc(Oc2ncc3nc(-c4cn(C)c5ccccc45)c(=O)n(C4CC4)c3n2)cc1`, for which the max response is 3.6%. On to `COCCNc1ncncc1-c1c(C)noc1C`, for which the max response stood at 19.7%. In the case of `Cc1noc(C)c1-c1ccc2ncnc(Nc3ccc(F)cc3)c2c1`, the max response is 23.8%.

With `O=c1c(-c2cccs2)nc2cnc(N3CCOCC3)nc2n1Cc1cccs1`, the max response is 22.5%. For the compound `Cc1noc(C)c1-c1ccc2ncnc(N(C)C)c2c1`, the max response came to 19%.

As to `CC(=O)NCCNc1ncnc2ccc(-c3c(C)noc3C)cc12`, the max response was determined as 28.8%. As for `CN(C)c1ncc2nc(-c3cn(C)c4ccccc34)c(=O)n(C[C@H]3CCCO3)c2n1`, the max response was 5.1%. On the same count and under the same terms, to `CN1CCN(c2ncc3nc(-c4ccc(Cl)cc4)c(=O)n(Cc4cccs4)c3n2)CC1` belongs 19.7%; to `CN(Cc1ccco1)c1ncncc1-c1ccoc1`, 22.8%.

The same assay, now with this note: Drosophila S3 cells, BODIPY lipid droplet/cell ratio, laser cytometry; measured here: lipid channel max response; cells loaded with oleic acid.
`CN(C)Cc1ccccc1-c1cc(N(C)Cc2ccco2)ncn1`: the max response amounted to 23.3%. For `c1cncc(-c2cncnc2NC2CCNCC2)c1`, the max response was found to be 20%. On the same count and under the same terms, in the case of `Cn1cc(-c2nc3cnc(Oc4ccccc4)nc3n(C)c2=O)c2ccccc21` it was 18.4%; in that of `CN(C)c1ncc2nc(-c3ccccc3)c(=O)n(-c3ccccc3)c2n1`, 15.8%; in that of `CN1CCN(c2ncc3nc(-c4cc(F)cc(F)c4)c(=O)n(C4CC4)c3n2)CC1`, 12.5%. `O=c1c(-c2ccc(F)cc2)nc2cnc(N3CCNCC3)nc2n1Cc1ccc(F)cc1`: the max response was determined as 9.79%.

Take `O=c1c(-c2cc(F)cc(F)c2)nc2cncnc2n1-c1ccccc1`: the max response was found to be 28.7%. Same read-out and setting: to `CN(Cc1ccco1)c1ncncc1-c1ccccc1Cl` belongs 19.6%.

As for `O=c1cnc2cnc(N3CCOCC3)nc2n1CCc1ccccc1`, the max response was 3.8%. As to `CN1CCN(c2ncncc2-c2ccc(C(=O)N(C)C)cc2)CC1`, the max response is 11.3%.

Consider `CC(=O)NCCNc1ncncc1-c1ccccc1C`, for which the max response was 23%. In the case of `COCCn1c(=O)cnc2cnc(Oc3ccccc3)nc21`, the max response came to 12.6%.

For `COCCn1c(=O)c(-c2ccc(Cl)cc2)nc2cnc(Oc3cccc(Cl)c3)nc21`, the max response was 25.5%. Consider `COc1ccc(CNc2ccnc(-c3ccc4c(c3)OCO4)n2)c(OC)c1`, for which the max response was found to be 17.1%. As to `COc1ncc2nc(-c3cc(F)cc(F)c3)c(=O)n(C)c2n1`, the max response was found to be 28.7%.

Turning to `COc1cccc(Nc2ncc3nc(-c4ccccc4)c(=O)n(Cc4cccs4)c3n2)c1`, the max response was 24.9%.

Consider `COc1ccc(-c2nc3cnc(N4CCN(C)CC4)nc3n(Cc3ccc(F)cc3)c2=O)cc1`, for which the max response came out at 10.9%. For `COCCn1c(=O)c(-c2cc(F)cc(F)c2)nc2cnc(N3CCOCC3)nc21`, the max response was 26.7%. Consider `CN(C)c1ncnc2ccc(-c3cccnc3)cc12`, for which the max response turned out to be 7.15%. Still for that read-out and setting: in the case of `CCNc1ncc2nc(-c3cn(C)c4ccccc34)c(=O)n(Cc3cccc(OC)c3)c2n1` it was 16.9%; in that of `COc1ccc(Oc2ncc3nc(C)c(=O)n(-c4ccccc4)c3n2)cc1`, 17.1%. Take `CN(C)Cc1ccccc1-c1nc(NCc2cccs2)c2ccccc2n1`: the max response is 15.9%. Still for that read-out and setting: to `CN(Cc1ccco1)c1ncncc1-c1cccc(C#N)c1` belongs 17.8%; to `O=c1c(-c2ccc(F)cc2)nc2cnc(N3CCOCC3)nc2n1Cc1cccs1`, 7.2%. Turning to `CCNc1ncc2nc(-c3ccc(Cl)cc3)c(=O)n(C[C@H]3CCCO3)c2n1`, the max response is -29.6%. Turning to `COc1ccc(-n2c(=O)c(-c3cccs3)nc3cnc(N(C)C)nc32)cc1`, the max response was determined as 25.4%. For the compound `Cn1cc(-c2nc3cnc(Oc4ccccc4)nc3n(C3CC3)c2=O)c2ccccc21`, the max response turned out to be 0.0554%.

With `O=c1c(-c2cccs2)nc2cnc(N3CCOCC3)nc2n1Cc1ccc(F)cc1`, the max response is 13.5%.

`O=c1c(-c2ccc(F)cc2)nc2cnc(Nc3ccccc3)nc2n1C[C@H]1CCCO1`: the max response is -76%.

Turning to `O=c1c(-c2cc(F)cc(F)c2)nc2cncnc2n1Cc1ccccc1`, the max response was -10.6%. Same read-out and setting: in the case of `c1ccc(Nc2cc(-c3ccoc3)ncn2)cc1` it was 22%. Same read-out and setting: in the case of `COc1ccc(Oc2ncc3nc(-c4cn(C)c5ccccc45)c(=O)n(C4CC4)c3n2)cc1` it was 3.07%; in that of `COCCNc1ncncc1-c1c(C)noc1C`, 24.5%. On the same count and under the same terms, in the case of `Cc1noc(C)c1-c1ccc2ncnc(Nc3ccc(F)cc3)c2c1` it was 29.1%; in that of `O=c1c(-c2cccs2)nc2cnc(N3CCOCC3)nc2n1Cc1cccs1`, 0.532%. For `Cc1noc(C)c1-c1ccc2ncnc(N(C)C)c2c1`, the max response is 20.5%. Turning to `CC(=O)NCCNc1ncnc2ccc(-c3c(C)noc3C)cc12`, the max response is 29.5%.

Take `CN(C)c1ncc2nc(-c3cn(C)c4ccccc34)c(=O)n(C[C@H]3CCCO3)c2n1`: the max response stood at 8.36%.

Regarding `CN1CCN(c2ncc3nc(-c4ccc(Cl)cc4)c(=O)n(Cc4cccs4)c3n2)CC1`, the max response was 16.2%.

In the case of `CN(Cc1ccco1)c1ncncc1-c1ccoc1`, the max response turned out to be 28.4%.
